# Measured values: PubChem BioAssay (EPA / NIEHS)
# Inconclusive results are not listed. Calls of active or inactive are those of the source. How the source made its calls: active means hit-call score of the fitted dose curve at least 0.9, where 1 is the maximum; inconclusive means response in the unintended direction; inactive means score below 0.9.
# Target: Nucleoli Translocation, AR (gene 367) (UniProt P10275)
# Assay: UPITT_HCI_U2OS_AR_TIF2_Nucleoli_Agonist: University of Pittsburgh U2OS Androgen Receptor-Transcriptional Intermediary Factor 2 (AR-TIF2) Agonism High Content Imaging Assay for Nucleoli Translocation (AID 2283998)
# From the text: UPITT_AR_TIF2_PPIB is a cell-based, high-content imaging assay that uses U2OS, a human osteosarcoma cell line, expressing a human androgen receptor fused to red fluorescent protein and the coactivator TIF2 fused to green fluorescent protein. UPITT_HCI_U2OS_AR_TIF2_Nucleoli_Agonist is one of four assay components measured from the UPITT_AR_TIF2_PPIB assay. It is designed to make measurements of red fluorescence localized in the nucleolar region of the cell nucleus as detected with high-content fluorescent imaging.Data from the assay component UPITT_HCI_U2OS_AR_TIF2_Nucleoli_Agonist was analyzed into 1 assay endpoint. This assay endpoint, UPITT_HCI_U2OS_AR_TIF2_Nucleoli_Agonist, was analyzed in the positive analysis fitting direction relative to DMSO as the baseline of activity. Using a type of binding reporter, measures of receptor for gain-of-signal activity can be used to understand the binding at the pathway-level as it relates to the gene AR.
# Daughter plates containing 2 uL of 10 mM compounds in DMSO were prepared and replicated from the 384-well Library of Pharmacologically Active Compounds (LOPAC) master plates using the Bravo outfitted with a 384-well transfer head. Aluminum adhesive plate seals were applied with an Abgene Seal-IT 100 (Rochester, NY) plate sealer, and the plates were stored at -20 C in a Matrical MatriMinistore (Spokane, WA) automated compound storage and retrieval system. For screening, LOPAC daughter plates were withdrawn from -20C storage, thawed to ambient temperature, centrifuged 1-2 min at 50 g, and the plate seals were removed before the transfer of 98 uL of serum-free tissue culture medium (SFM) into wells using the BioTek Microflo liquid handler (BioTek, Winooski, VT) to generate a 200 uM intermediate stock concentration of library compounds (2.0% DMSO). The diluted compounds were mixed by repeated aspiration and dispensation using a 384-well P30 dispensing head on the Evolution P3 (EP3) liquid handling platform (PerkinElmer, Waltham, MA) and then 5 uL of diluted compounds was transferred to the wells of assay plates. In the LOPAC screen, compounds were individually tested at a final concentration of 20 uM (0.2% DMSO). After the diluted compounds had been transferred from the daughter plates to the primary HCS assay plates, aluminum adhesive plate seals were applied and the diluted daughter plates were stored frozen at -20C. To confirm active compounds identified in the primary screen, we withdrew the LOPAC daughter plates containing the 200 uM intermediate concentration of library compounds (2.0% DMSO) from -20C storage, thawed them to ambient temperature, centrifuged them for 1-2 min at 50 g, and removed the plate seals. A work list was generated to direct the Multiprobe Janus liquid handling platform (PerkinElmer) to cherry pick 75 uL from the wells of the diluted daughter plates that were flagged active in the primary screen and to reformat these into a 384-well plate hit confirmation daughter plate. Five microliters of primary HCS active compounds was then transferred into triplicate wells of assay plates using a 384-well P30 dispensing head on the Evolution P3 (EP3) liquid handling platform (PerkinElmer). […] Daughter plates containing 2 uL of the serially diluted compounds in DMSO were prepared and replicated from the 384-well serial dilution master plates using the Bravo outfitted with a 384-well transfer head. Aluminum adhesive plate seals were applied and plates were stored at -20C. For testing in the bioassays, daughter plates were withdrawn from -20C storage, thawed to ambient temperature, centrifuged for 1-2 min at 50 g, and the plate seals were removed before the transfer of 38 uL of SFM into wells using the BioTek Microflo liquid handler (BioTek) to generate an intermediate stock concentration of library compounds ranging from 1.95 to 500 uM (5.0% DMSO). […]
# Sequence of Nucleoli Translocation, AR (gene 367) (P10275 whole entry, looked up): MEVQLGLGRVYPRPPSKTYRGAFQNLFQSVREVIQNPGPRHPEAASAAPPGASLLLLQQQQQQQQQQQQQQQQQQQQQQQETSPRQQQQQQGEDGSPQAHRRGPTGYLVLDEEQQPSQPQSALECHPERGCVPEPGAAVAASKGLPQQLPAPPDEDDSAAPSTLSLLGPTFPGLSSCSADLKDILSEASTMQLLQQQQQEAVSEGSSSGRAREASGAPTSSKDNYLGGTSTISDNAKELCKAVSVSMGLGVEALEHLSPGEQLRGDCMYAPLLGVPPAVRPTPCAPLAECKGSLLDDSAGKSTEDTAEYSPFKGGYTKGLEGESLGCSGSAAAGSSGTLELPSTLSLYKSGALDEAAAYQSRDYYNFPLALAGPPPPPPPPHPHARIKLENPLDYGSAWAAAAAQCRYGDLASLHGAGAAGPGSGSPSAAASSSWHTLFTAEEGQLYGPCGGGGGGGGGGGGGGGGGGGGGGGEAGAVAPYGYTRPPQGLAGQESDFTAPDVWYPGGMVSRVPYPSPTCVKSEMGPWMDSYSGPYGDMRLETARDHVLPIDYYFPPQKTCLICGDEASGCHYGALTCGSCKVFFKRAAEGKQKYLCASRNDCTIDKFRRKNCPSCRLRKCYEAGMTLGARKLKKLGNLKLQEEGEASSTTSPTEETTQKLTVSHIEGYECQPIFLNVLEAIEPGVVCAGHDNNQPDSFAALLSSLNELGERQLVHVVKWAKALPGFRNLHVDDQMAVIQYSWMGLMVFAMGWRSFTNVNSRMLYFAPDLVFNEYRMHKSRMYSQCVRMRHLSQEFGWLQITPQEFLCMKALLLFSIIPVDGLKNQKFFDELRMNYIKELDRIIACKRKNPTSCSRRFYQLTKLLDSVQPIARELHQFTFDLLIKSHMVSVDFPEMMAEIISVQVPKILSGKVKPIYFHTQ
Compound,outcome,AC50
CCCCOCN(C(=O)CCl)c1c(CC)cccc1CC,inactive,–
COCc1cnc(C2=NC(C)(C(C)C)C(=O)N2)c(C(=O)O)c1 (stereo unspecified),inactive,–
CCCCC(O)(Cn1cncn1)c1ccc(Cl)cc1Cl (stereo unspecified),–,78.4 µM (active)
CC(C)N1C(=O)N(c2ccccc2)CSC1=NC(C)(C)C,inactive,–
Clc1cccc(C(Cl)(Cl)Cl)n1,inactive,–
Nc1c(Cl)c(F)nc(OCC(=O)O)c1Cl,inactive,–
CC1(C)CCC(=Cc2ccc(Cl)cc2)C1(O)Cn1cncn1 (stereo unspecified),–,9.87 µM (active)
COc1ccc(-c2ccccc2)cc1NNC(=O)OC(C)C,inactive,–
Cc1cnc(C2=NC(C)(C(C)C)C(=O)N2)c(C(=O)O)c1 (stereo unspecified),inactive,–
COP(=S)(OC)SCn1nnc2ccccc2c1=O,inactive,–
COC(=O)c1c(C(F)F)nc(C(F)(F)F)c(C2=NCCS2)c1CC(C)C,inactive,–
